DT40 TDP1 CPT: growth inhibition of DT40 Tdp1-/-;hTDP1 cells with camptothecin (screen for TDP1 inhibitors); chicken DT40 Tdp1-/-;hTDP1 cells + 20 nM CPT, ATP luminescence, 48 h; Potency, µM (doses to about 46.2 µM), actives largely listed as inhibitors; actives 12% (n = 420,000); AID 686979; further: nearly all actives have a fitted effect of over 55% in size
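Cell growth measured by CellTiter-Glo luminescence after a minimum 48 h, 37 C compound exposure with 20 nM CPT in Tdp1-knockout DT40 cells stably expressing hTDP1, seeded 400/well; qHTS titration format.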
Six1-Eya2 inh: inhibitors of human Six1/Eya2 interaction | Q15475+O00167 | AlphaScreen GST-Six1/His-Eya2 binding, biochemical; stronger effect = lower value | activity change, % (test concentration not listed) | actives 0.56% (n = 360,000) | AID 651725; in the data active means activity change below about -65%; inconclusive means mostly about -30% to -63%
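Six1/Eya2 binding was read as AlphaScreen signal after compounds were pinned into GST-Six1 plus His-tagged Eya2 (5X stock 250/500 nM) in pH 8.0 Tris/NaCl/TCEP buffer, beads added, then incubated 1 h, 37 C, dark.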
TDP1 cell noCPT: qHTS for Inhibitors of human tyrosyl-DNA phosphodiesterase 1 (TDP1): qHTS in cells in absence of CPT. Potency, µM (doses to about 46.2 µM), actives largely listed as inhibitors. actives 15% (n = 420,000). DT40 Tdp1-/- hTDP1 cells, no CPT, ATP luminescence, 48 h. AID 686978, 2013; further: nearly all actives have a fitted effect of over 55% in size
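Chicken DT40 Tdp1-/- cells complemented with human TDP1, screened without camptothecin (DMSO vehicle only), 400 cells/well. Compounds pin-transferred, cells incubated at 37 °C for at least 48 hr. Growth read as ATP-dependent luminescence (CellTiter-Glo, 30 min at RT).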
CtBP-E1A inh: inhibitors of CtBP/E1A interaction; AlphaScreen GST-E1A/His-CtBP binding, 1536-well; stronger effect = lower value; activity change, % (test concentration not listed); actives 0.49% (n = 340,000); in the data active means activity change below about -65%; inconclusive means mostly about -30% to -63%
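Homogeneous bead-based format: GST-tagged E1A captured on glutathione donor beads, His-tagged CtBP on nickel acceptor beads; compounds precede bead addition by 2 h at 37 °C.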
IL-1B inflam inh: blocks inflammasome-driven IL-1 beta release | THP-1 LPS/ATP IL-1B secretion, AlphaLISA, 16 h; stronger effect = lower value | activity change, % at 57.5 µM | actives 4.7% (n = 360,000); in the data active means activity change below about -50%; inconclusive means mostly about -30% to -49%
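Secreted IL-1B measured by AlphaLISA bead assay after 16 h compound exposure of THP-1 cells; compounds (final up to 57.5 uM) added 1 h before LPS (250 ng/mL) and ATP (1.25 mM) stimulation; lower signal means less secretion.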
TDP1 block: TDP1 (human) enzyme inhibition; Potency, µM (highest dose often 130 µM), hits mostly inhibitors; recombinant TDP1, AlphaScreen DNA substrate cleavage; AID 485290; Q9NUW8; actives 0.28% (n = 350,000); further: nearly all actives have a fitted effect of over 40% in size
Target sequence (Q9NUW8 whole entry, looked up): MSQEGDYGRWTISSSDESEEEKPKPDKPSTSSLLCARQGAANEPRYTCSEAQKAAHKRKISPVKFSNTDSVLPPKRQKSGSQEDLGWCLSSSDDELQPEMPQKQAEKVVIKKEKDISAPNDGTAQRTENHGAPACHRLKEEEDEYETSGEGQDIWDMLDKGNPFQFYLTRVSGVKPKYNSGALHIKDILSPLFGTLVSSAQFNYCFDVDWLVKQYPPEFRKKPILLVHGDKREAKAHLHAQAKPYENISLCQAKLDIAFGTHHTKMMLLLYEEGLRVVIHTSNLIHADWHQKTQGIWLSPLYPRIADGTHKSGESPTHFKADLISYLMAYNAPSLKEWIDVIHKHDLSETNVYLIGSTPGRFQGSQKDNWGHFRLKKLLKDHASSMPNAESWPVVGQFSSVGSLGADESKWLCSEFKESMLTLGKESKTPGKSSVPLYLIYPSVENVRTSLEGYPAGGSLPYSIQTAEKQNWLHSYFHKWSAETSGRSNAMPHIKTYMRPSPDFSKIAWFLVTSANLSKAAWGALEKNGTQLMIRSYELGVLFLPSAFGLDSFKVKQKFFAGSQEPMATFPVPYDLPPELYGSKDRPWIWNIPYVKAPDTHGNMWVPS
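Recombinant E. coli-expressed Tdp1 (1 nM) preincubated with compound 15 min at RT, then 5'-biotin/3'-phosphotyrosine-FITC DNA substrate (15 nM) added for 5 min. AlphaScreen beads (10 ug/ml) added, 10 min RT; tyrosine-FITC cleavage read as signal loss.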
Hits are given with their value. Only some compounds are listed: those with a hit (about 18% of all), similar ones and a draw of the others. Unless noted, the call rests on the fitted dose curve; in most records, active means well fitted curve in the direction sought with a large enough effect; inconclusive means small, poorly fitted or top-dose-only effect, or another doubt; inactive means no such curve, though single readings can be large; an effect the other way counts as inactive or inconclusive.

Results for C/C(N)=C(/C#N)C(=O)CSc1nc2cc(Cl)ccc2c(=O)n1Cc1ccco1 ?
DT40 TDP1 CPT: inactive; Six1-Eya2 inh: inactive; TDP1 cell noCPT: inactive; CtBP-E1A inh: inactive; IL-1B inflam inh: inactive; TDP1 block: inactive

How did O=C(CSC1=NCCS1)Nc1ccccc1F do in these assays?
DT40 TDP1 CPT: inactive; Six1-Eya2 inh: inactive; TDP1 cell noCPT: inconclusive; CtBP-E1A inh: inactive; IL-1B inflam inh: inactive; TDP1 block: inactive

Results for Cc1ccc(C)c(S(=O)(=O)N(C)Cc2cccs2)c1 ?
DT40 TDP1 CPT: inactive; Six1-Eya2 inh: inactive; TDP1 cell noCPT: inactive; CtBP-E1A inh: inactive; IL-1B inflam inh: inactive; TDP1 block: 79µM

Results for COc1ccc(NC(=O)CN(C)C(=O)c2ccccc2SCC(=O)N2CCCC2)cc1 ?
DT40 TDP1 CPT: inactive; Six1-Eya2 inh: inactive; TDP1 cell noCPT: inactive; CtBP-E1A inh: inactive; IL-1B inflam inh: inactive

How did CCc1cccc(C)c1NC(=O)COC(=O)Cc1ccccc1 do in these assays?
DT40 TDP1 CPT: inactive; Six1-Eya2 inh: inactive; TDP1 cell noCPT: inactive; CtBP-E1A inh: inactive; IL-1B inflam inh: inactive

Results for CC(=O)c1ccc(N2CCN(CC(O)COC(c3ccccc3)c3ccccc3)CC2)cc1 (stereo not given) ?
DT40 TDP1 CPT: inconclusive; Six1-Eya2 inh: inactive; TDP1 cell noCPT: inconclusive; CtBP-E1A inh: inactive; IL-1B inflam inh: inconclusive; TDP1 block: inactive

How did COc1cccc(C2=CC(c3cccc(OC)c3OC(F)F)n3nnnc3N2)c1 (stereo not given) do in these assays?
DT40 TDP1 CPT: inconclusive; Six1-Eya2 inh: inactive; TDP1 cell noCPT: inconclusive; CtBP-E1A inh: inactive; IL-1B inflam inh: inactive; TDP1 block: inactive

What do the screens show for `CCOc1ccccc1NC(=O)CN1C(=O)COc2ccc(S(=O)(=O)Nc3ccccc3)cc21`?
DT40 TDP1 CPT: 16µM; TDP1 cell noCPT: 18µM; TDP1 block: inactive

What do the screens show for `COc1cc2c(cc1NC(=O)C(C)OC(=O)c1ccc(S(=O)(=O)Nc3ccccc3Cl)cc1)oc1ccccc12` (stereo not given)?
DT40 TDP1 CPT: 23µM; Six1-Eya2 inh: inactive; TDP1 cell noCPT: 18µM; CtBP-E1A inh: inactive; IL-1B inflam inh: inactive; TDP1 block: inactive

What do the screens show for `Cc1ccc(N2CCN(c3ccc(C)cc3)C2c2cccnc2)cc1`?
DT40 TDP1 CPT: 23.1µM; Six1-Eya2 inh: inconclusive; TDP1 cell noCPT: inconclusive; CtBP-E1A inh: inconclusive; IL-1B inflam inh: -86.2; TDP1 block: inactive

What do the screens show for `COc1ccc(-c2cc(C(F)(F)F)n3nc(C(=O)N4CCCCC4)cc3n2)cc1OC`?
DT40 TDP1 CPT: 18µM; Six1-Eya2 inh: inactive; TDP1 cell noCPT: 18µM; CtBP-E1A inh: inactive; IL-1B inflam inh: inconclusive; TDP1 block: inactive

What do the screens show for `O=C1CCCC/C1=C/Nc1ccc2c(c1)OCO2`?
DT40 TDP1 CPT: inactive; Six1-Eya2 inh: inactive; TDP1 cell noCPT: inactive; CtBP-E1A inh: inactive; IL-1B inflam inh: inactive; TDP1 block: inactive

How did Nc1ccc(S(=O)(=O)Nc2nccc(/C=C/c3ccc(Cl)cc3)n2)cc1 do in these assays?
DT40 TDP1 CPT: inactive; Six1-Eya2 inh: inconclusive; TDP1 cell noCPT: inactive; CtBP-E1A inh: -76; IL-1B inflam inh: inactive; TDP1 block: inactive

Results for CC(C)(C)C(=O)CSc1nc2c(c(-c3cccs3)c1C#N)CCC2 ?
DT40 TDP1 CPT: inconclusive; Six1-Eya2 inh: inactive; TDP1 cell noCPT: 23µM; IL-1B inflam inh: inactive; TDP1 block: inactive

What do the screens show for `CCOc1ccccc1NC(=O)COc1cccnc1[N+](=O)[O-]`?
DT40 TDP1 CPT: inactive; Six1-Eya2 inh: inactive; TDP1 cell noCPT: inconclusive; CtBP-E1A inh: inactive; IL-1B inflam inh: inactive; TDP1 block: inactive

How did COc1ccc(C)cc1Nc1n[n+](-c2ccccc2)c(-c2ccc(NC(C)=O)cc2)s1 do in these assays?
DT40 TDP1 CPT: inconclusive; Six1-Eya2 inh: inactive; TDP1 cell noCPT: inactive; CtBP-E1A inh: inactive; IL-1B inflam inh: inactive

How did Cc1noc(/C=C/c2ccccn2)c1[N+](=O)[O-] do in these assays?
DT40 TDP1 CPT: inconclusive; Six1-Eya2 inh: inactive; TDP1 cell noCPT: 20.6µM; CtBP-E1A inh: inactive; IL-1B inflam inh: -50.9; TDP1 block: inactive

Results for CCOC(=O)c1ccc2c(c1)N(C(CC)C(=O)Nc1ccccc1OC)C(=O)c1ccccc1S2 (stereo not given) ?
TDP1 block: inactive

How did Cc1ccc(NC(=O)COC(=O)Cc2ccccc2)cc1S(=O)(=O)N1CCOCC1 do in these assays?
DT40 TDP1 CPT: inactive; Six1-Eya2 inh: inactive; TDP1 cell noCPT: inactive; CtBP-E1A inh: inactive; IL-1B inflam inh: inactive; TDP1 block: inactive

How did CCOC(=O)C1CCCN(C(=O)c2ccc(C(=O)c3ccccc3)cc2)C1 (stereo not given) do in these assays?
DT40 TDP1 CPT: inactive; Six1-Eya2 inh: inactive; TDP1 cell noCPT: inconclusive; IL-1B inflam inh: inactive; TDP1 block: inactive

What do the screens show for `Cc1ccc(-n2nc3c(N4CCC(C(=O)NC5CCC(C)CC5)CC4)nnc(C)c3c2C)cc1` (stereo not given)?
DT40 TDP1 CPT: 15µM; TDP1 cell noCPT: 21µM; TDP1 block: inactive

How did O=C(CN1C(=O)C2(OCCO2)c2cc(Br)ccc21)NO do in these assays?
DT40 TDP1 CPT: inactive; Six1-Eya2 inh: inactive; TDP1 cell noCPT: inactive; CtBP-E1A inh: inactive; IL-1B inflam inh: -55

Results for N/C(=N\OC(=O)Cc1ccc([N+](=O)[O-])cc1)c1cccc(Br)c1 ?
DT40 TDP1 CPT: inactive; Six1-Eya2 inh: inactive; TDP1 cell noCPT: inactive; CtBP-E1A inh: inactive; IL-1B inflam inh: -81.6; TDP1 block: inactive

What do the screens show for `COCCCn1c(C)nnc1SCC(=O)Nc1cccc(C)c1`?
DT40 TDP1 CPT: inactive; Six1-Eya2 inh: inactive; TDP1 cell noCPT: inactive; CtBP-E1A inh: inactive; IL-1B inflam inh: inactive; TDP1 block: inactive

Results for Cn1nc(C(=O)Nc2cccc(S(=O)(=O)N3CCCCC3)c2)c2ccccc2c1=O ?
DT40 TDP1 CPT: inconclusive; Six1-Eya2 inh: inactive; TDP1 cell noCPT: inconclusive; CtBP-E1A inh: inactive; IL-1B inflam inh: -53.6; TDP1 block: inactive

Results for CCc1nc2sc3c(=O)n(N)cnc3c2c2c1COC(C)(C)C2 ?
TDP1 block: inactive

What do the screens show for `CC(C)N(C)c1ncnc2c1ncn2[C@H]1CN(Cc2ccncc2)C[C@@H](CO)O1`?
DT40 TDP1 CPT: 23µM; Six1-Eya2 inh: inactive; TDP1 cell noCPT: 23µM; CtBP-E1A inh: inactive; IL-1B inflam inh: inactive

Results for CCOc1ccc(N(CC)S(=O)(=O)N2CCCC(C(=O)NCc3ccccc3Cl)C2)cc1 (stereo not given) ?
DT40 TDP1 CPT: 21µM; TDP1 cell noCPT: 21µM; TDP1 block: inactive
